From PubChem BioAssay (NCI)
About 79,000 compounds went through this panel and 15% of them were active in at least one assay; those are over-represented in the sample as a whole. Calls of active or inactive are those of the source. Rule as the data show it: active = growth inhibition above about 70%; inactive = the rest.

Key:
[1] = NCI Yeast Anticancer Drug Screen. Data for the wt2 strain (AID 169);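 also: 0% = growth of vehicle-treated yeast cultures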; details: S. cerevisiae wt2 strain growth inhibition, stronger effect = higher value
Procedure, shortened: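 Inhibition of yeast growth was determined after compound treatment, normalised to controls receiving only vehicle.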

[2] = NCI Yeast Anticancer Drug Screen. Data for the mlh1 strain (AID 171);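 also: 0% = growth of vehicle-treated control cultures of the same strain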; details: S. cerevisiae mlh1 strain growth inhibition, stronger effect = higher value
Procedure, shortened: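 Vehicle-normalised growth inhibition of a repair- or checkpoint-altered yeast strain following compound treatment.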

[3] = NCI Yeast Anticancer Drug Screen. Data for the sgs1 strain (AID 173);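 also: 0% = growth of vehicle-only control cultures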; details: S. cerevisiae sgs1 mutant, stronger effect = higher value
Procedure, shortened: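 Screen format: yeast with repair or checkpoint alterations, compound exposure, growth read relative to vehicle.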

[4] = NCI Yeast Anticancer Drug Screen. Data for the mlh1 rad18 strain (AID 175); details: S. cerevisiae mlh1 rad18 strain growth inhibition, stronger effect = higher value
Procedure, shortened: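 Vehicle-treated cultures served as the reference for growth inhibition in a yeast strain carrying DNA damage repair alterations exposed to each compound.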

[5] = NCI Yeast Anticancer Drug Screen. Data for the rad52 strain (AID 147);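 also: 0% = growth of vehicle-treated control cultures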; details: S. cerevisiae rad52 mutant growth inhibition, stronger effect = higher value
Procedure, shortened: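 Vehicle-treated cultures served as the reference for growth inhibition of compound-exposed yeast bearing a DNA repair mutation.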

[6] = NCI Yeast Anticancer Drug Screen. Data for the wt1 strain (AID 149);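 also: 0% = growth of vehicle-treated wt1 cultures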; details: S. cerevisiae wt1 strain (SPY 50644) growth inhibition, stronger effect = higher value
Procedure, shortened: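 Compounds are added to wt1 yeast cultures. Growth is then measured. Inhibition is expressed relative to vehicle-treated controls.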

[7] = NCI Yeast Anticancer Drug Screen. Data for the rad50EPP+ strain (AID 151);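 also: 0% = growth of vehicle-treated control cultures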; details: S. cerevisiae rad50 mutant strain, stronger effect = higher value
Procedure, shortened: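 In this screen, rad50EPP+ yeast were exposed to compounds. Growth inhibition was scored against vehicle-treated controls.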

[8] = NCI Yeast Anticancer Drug Screen. Data for the mgt1 strain (AID 153); details: S. cerevisiae mgt1 mutant growth inhibition, stronger effect = higher value
Procedure, shortened: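 mgt1 strain exposed; growth vs vehicle control recorded as inhibition.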

[9] = NCI Yeast Anticancer Drug Screen. Data for the rad50 strain (AID 155);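 also: 0% = growth of vehicle-only cultures of the same strain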; details: S. cerevisiae rad50 strain growth inhibition, stronger effect = higher value
Procedure, shortened: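 Inhibition values express reduced yeast growth in compound-treated cultures relative to vehicle-treated controls.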

[10] = NCI Yeast Anticancer Drug Screen. Data for the mec2-1 strain (AID 157); details: S. cerevisiae mec2-1 strain, stronger effect = higher value
Procedure, shortened: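 Vehicle-treated cultures served as reference for growth inhibition of compound-exposed mec2-1 yeast.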

[11] = NCI Yeast Anticancer Drug Screen. Data for the rad14 strain (AID 159);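 also: 0% = growth of vehicle-treated control cultures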; details: S. cerevisiae rad14 strain growth inhibition, stronger effect = higher value
Procedure, shortened: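 A mutant yeast strain defective in DNA damage repair is treated with compound; inhibition of its growth is scored against untreated, vehicle-exposed cultures.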

[12] = NCI Yeast Anticancer Drug Screen. Data for the sgs1 mgt1 strain (AID 161);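 also: 0% = growth of cultures given vehicle only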; details: S. cerevisiae sgs1 mgt1 strain, stronger effect = higher value
Procedure, shortened: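 Test agents were incubated with a DNA-repair-mutant yeast strain. Growth was then read and compared against vehicle-treated controls.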

[13] = NCI Yeast Anticancer Drug Screen. Data for the CLN2oe strain (AID 163);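 also: 0% = growth of vehicle-only control cultures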; details: S. cerevisiae CLN2oe strain, stronger effect = higher value
Procedure, shortened: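 Inhibition relative to vehicle-treated yeast is reported. Cells: strain with genetic alteration in cell-cycle control, grown with compound.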

[14] = NCI Yeast Anticancer Drug Screen. Data for the cln2 rad14 strain (AID 165);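 also: 0% = growth equal to vehicle treated cultures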; details: S. cerevisiae cln2 rad14 strain, stronger effect = higher value
Procedure, shortened: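 Each compound was tested on cln2 rad14 yeast. Inhibition of growth was calculated against vehicle-exposed controls.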

[15] = NCI Yeast Anticancer Drug Screen. Data for the bub3 strain (AID 167); details: S. cerevisiae bub3 mutant strain, stronger effect = higher value
Procedure, shortened: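 Steps: expose the mutant yeast strain to compound; grow alongside vehicle-treated cultures; measure growth; express inhibition against the vehicle cultures.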

[16] = NCI Yeast Anticancer Drug Screen. Data for the rad18 strain (AID 177); details: S. cerevisiae rad18 mutant growth inhibition, stronger effect = higher value
Procedure, shortened: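 Test articles were incubated with altered yeast defective in DNA damage repair. Results are given as inhibition of growth versus vehicle.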

[17] = at 5.0 µM (retest, dose inferred, filed as 0.5)
[18] = at 50.0 µM (retest, dose inferred, filed as 5.0)

Measured: growth inhibition

CCN(CC)CCC(=O)Nc1ccc2sc3ccccc3c(=O)c2n1
inactive: [1]; at 1.2 µM -2% | [1]; at 3.7 µM -3% | [1]; at 11.0 µM 2% | [1]; at 33.0 µM 16% | [1]; at 100.0 µM 12% | [2]; at 1.2 µM -2% | [2]; at 3.7 µM -8% | [2]; at 11.0 µM 1% | [2]; at 33.0 µM 12% | [2]; at 100.0 µM 7% | [3]; at 1.2 µM -25% | [3]; at 3.7 µM 3% | [3]; at 11.0 µM 15% | [3]; at 33.0 µM 39% | [3]; at 100.0 µM 26% | [4]; [17] -6% | [4]; [18] 1% | [4]; at 50.0 µM 25.8%

CC1=NN(C(=O)CC(=O)NC(=O)/C=C\c2ccccc2)C(=O)C1N=Nc1ccc([N+](=O)[O-])cc1 (centres undefined)
active: [5]; at 33.0 µM 75% | [5]; at 100.0 µM 72% | [9]; at 33.0 µM 73% | [9]; [18] 87% | [9]; at 100.0 µM 71% | [10]; at 50.0 µM 77.5% | [15]; at 50.0 µM 79.5% | [3]; at 33.0 µM 77% | [3]; at 100.0 µM 74% | [4]; at 50.0 µM 76.6% | [16]; at 11.0 µM 77% | [16]; at 33.0 µM 83% | [16]; at 100.0 µM 82%
inactive: [5]; at 1.2 µM -1% | [5]; at 3.7 µM 3% | [5]; at 11.0 µM 56% | [6]; at 1.2 µM 2% | [6]; at 3.7 µM 4% | [6]; at 11.0 µM 20% | [6]; at 33.0 µM 35% | [6]; at 100.0 µM 34% | [7]; at 1.2 µM 19% | [7]; at 3.7 µM 42% | [7]; at 11.0 µM 62% | [7]; at 33.0 µM 64% | [7]; at 100.0 µM 60% | [8]; at 1.2 µM 1% | [8]; at 3.7 µM 9% | [8]; at 11.0 µM 32% | [8]; at 33.0 µM 51% | [8]; at 100.0 µM 55% | [9]; at 1.2 µM -7% | [9]; at 3.7 µM -10% | [9]; [17] -1% | [9]; at 11.0 µM 38% | [9]; at 50.0 µM 59.1% | [10]; at 1.2 µM 3% | [10]; at 3.7 µM 8% | [10]; [17] -13% | [10]; at 11.0 µM 26% | [10]; at 33.0 µM 49% | [10]; [18] 35% | [10]; at 100.0 µM 43% | [11]; at 1.2 µM 1% | [11]; at 3.7 µM 5% | [11]; at 11.0 µM 21% | [11]; at 33.0 µM 41% | [11]; at 100.0 µM 46% | [12]; [17] -1% | [12]; [18] 54% | [12]; at 50.0 µM 65.3% | [13]; at 1.2 µM 6% | [13]; at 3.7 µM 9% | [13]; at 11.0 µM 20% | [13]; at 33.0 µM 34% | [13]; at 100.0 µM 37% | [14]; [17] 43% | [14]; [18] 49% | [14]; at 50.0 µM 51.2% | [15]; at 1.2 µM -1% | [15]; at 3.7 µM 4% | [15]; [17] -4% | [15]; at 11.0 µM 30% | [15]; at 33.0 µM 57% | [15]; [18] 51% | [15]; at 100.0 µM 58% | [1]; at 1.2 µM 0% | [1]; at 3.7 µM 7% | [1]; at 11.0 µM 39% | [1]; at 33.0 µM 64% | [1]; at 100.0 µM 61% | [2]; at 1.2 µM 0% | [2]; at 3.7 µM 10% | [2]; at 11.0 µM 37% | [2]; at 33.0 µM 68% | [2]; at 100.0 µM 69% | [3]; at 1.2 µM 2% | [3]; at 3.7 µM 16% | [3]; at 11.0 µM 61% | [4]; [17] -3% | [4]; [18] 65% | [16]; at 1.2 µM -8% | [16]; at 3.7 µM 4%

COC(=O)C1CCCCC1C(=O)Nc1ccccc1 (centres undefined)
active: [15]; at 50.0 µM 74.2%
inactive: [5]; at 1.2 µM 0% | [5]; at 3.7 µM 1% | [5]; at 11.0 µM 1% | [5]; at 33.0 µM 1% | [5]; at 100.0 µM -2% | [6]; at 1.2 µM -2% | [6]; at 3.7 µM -2% | [6]; at 11.0 µM 0% | [6]; at 33.0 µM -1% | [6]; at 100.0 µM 0% | [7]; at 1.2 µM -3% | [7]; at 3.7 µM -1% | [7]; at 11.0 µM -1% | [7]; at 33.0 µM -6% | [7]; at 100.0 µM 0% | [8]; at 1.2 µM 0% | [8]; at 3.7 µM -1% | [8]; at 11.0 µM 1% | [8]; at 33.0 µM -1% | [8]; at 100.0 µM -32% | [9]; at 1.2 µM -3% | [9]; at 3.7 µM -1% | [9]; [17] 10% | [9]; at 11.0 µM 0% | [9]; at 33.0 µM 0% | [9]; [18] 2% | [9]; at 50.0 µM 20.8% | [9]; at 100.0 µM -3% | [10]; at 1.2 µM -3% | [10]; at 3.7 µM -3% | [10]; [17] 0% | [10]; at 11.0 µM -2% | [10]; at 33.0 µM -4% | [10]; [18] -2% | [10]; at 50.0 µM 10.8% | [10]; at 100.0 µM -1% | [11]; at 1.2 µM -2% | [11]; at 3.7 µM -3% | [11]; at 11.0 µM -2% | [11]; at 33.0 µM -1% | [11]; at 100.0 µM -3% | [12]; [17] 0% | [12]; [18] -26% | [12]; at 50.0 µM 15.4% | [13]; at 1.2 µM -3% | [13]; at 3.7 µM -1% | [13]; at 11.0 µM -4% | [13]; at 33.0 µM -3% | [13]; at 100.0 µM -1% | [14]; [17] -2% | [14]; [18] 6% | [14]; at 50.0 µM 62.5% | [15]; at 1.2 µM -10% | [15]; at 3.7 µM -10% | [15]; [17] -7% | [15]; at 11.0 µM -12% | [15]; at 33.0 µM -12% | [15]; [18] -9% | [15]; at 100.0 µM -11% | [1]; at 1.2 µM -2% | [1]; at 3.7 µM -1% | [1]; at 11.0 µM -2% | [1]; at 33.0 µM -4% | [1]; at 100.0 µM -1% | [2]; at 1.2 µM 0% | [2]; at 3.7 µM 0% | [2]; at 11.0 µM 2% | [2]; at 33.0 µM 2% | [2]; at 100.0 µM 2% | [3]; at 1.2 µM -2% | [3]; at 3.7 µM -2% | [3]; at 11.0 µM 0% | [3]; at 33.0 µM 0% | [3]; at 100.0 µM 1% | [4]; [17] -3% | [4]; [18] -2% | [4]; at 50.0 µM 25.6% | [16]; at 1.2 µM -2% | [16]; at 3.7 µM -1% | [16]; at 11.0 µM -2% | [16]; at 33.0 µM -3% | [16]; at 100.0 µM -1%
